Results as given in ChEMBL document CHEMBL3433997, “St. Jude Leishmania screening dataset” (2016).

What was measured:
Type in all cases: functional
[1] = target: Solute carrier family 2, facilitated glucose transporter member 1 (Homo sapiens) (UniProt P11166); experiment: ST_JUDE_LEISH: Cytotoxicity at 2uM final concentration against transgenic Leishmania Mexicana promastigotes LmGLUT1 that are glucose transport deficient and complemented with the human glucose transporter GLUT1. Activity is measured by DNA content using SYBR green in vitro
Chain of Solute carrier family 2, facilitated glucose transporter member 1 (Homo sapiens) (P11166 whole entry): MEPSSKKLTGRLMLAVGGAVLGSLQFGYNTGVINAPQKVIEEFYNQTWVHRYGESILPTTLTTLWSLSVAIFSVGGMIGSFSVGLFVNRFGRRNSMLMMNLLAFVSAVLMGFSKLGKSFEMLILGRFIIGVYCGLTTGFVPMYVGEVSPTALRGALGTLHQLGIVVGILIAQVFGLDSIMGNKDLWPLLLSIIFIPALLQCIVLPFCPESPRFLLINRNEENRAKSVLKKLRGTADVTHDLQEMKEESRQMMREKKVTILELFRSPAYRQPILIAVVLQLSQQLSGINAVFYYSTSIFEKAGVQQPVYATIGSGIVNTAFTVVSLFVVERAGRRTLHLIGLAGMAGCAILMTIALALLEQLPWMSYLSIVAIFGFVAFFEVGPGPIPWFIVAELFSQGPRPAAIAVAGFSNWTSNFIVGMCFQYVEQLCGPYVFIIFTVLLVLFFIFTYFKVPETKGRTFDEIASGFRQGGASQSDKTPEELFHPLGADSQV

[2] = target: Hexose transporter 1 (Plasmodium falciparum) (UniProt O97467); experiment: ST_JUDE_LEISH: Cytotoxicity at 2uM final concentration against transgenic Leishmania Mexicana promastigotes LmPfHT that are glucose transport deficient and complemented with the Plasmodium falciparum hexose transporter. Activity is measured by DNA content using SYBR green in vitro
[3] = target: Glucose transporter (Leishmania mexicana) (UniProt O61059); experiment: ST_JUDE_LEISH: Cytotoxicity at 2uM final concentration against transgenic Leishmania Mexicana promastigotes LmGT2 that are glucose transport deficient and complemented with the L. Mexicana glucose transporter 2. Activity is measured by DNA content using SYBR green in vitro

Row | SMILES | inhibition [1] [%] | inhibition [2] [%] | inhibition [3] [%]
1 | C#CCCOc1ccc2ccccc2c1CNCCCCCCNCc1c(OCCC#C)ccc2ccccc12 | -1.76 | 3.36 | -0.13
2 | CN(C)CCCOC(=O)c1cc2cc(-c3ccccc3)ccc2n1S(=O)(=O)Cc1ccccc1 | 5.88 | 10.6 | 1.19
3 | NC1CCN(c2nc(NCCc3ccc(O)cc3)nc(NCc3ccccc3-c3ccccc3)n2)CC1 | -0.15 | 0.54 | 0.38
4 | O=C(/C=C/c1ccc(Cl)c(Cl)c1)NCCCCCN1CCC(NC(=O)NC2CCCCC2)CC1 | 1.02 | 0.4 | 1.22
5 | CN(c1ncc(-c2cccc(CNCc3ccccc3O)c2)cn1)C1CCCCC1 | -1.25 | -0.2 | 0.12
6 | NS(=O)(=O)c1cccc(Nc2nccc(-c3cnn4ncccc34)n2)c1 | 50.6 | 76.5 | 64.8
7 | Cc1cc(NC(=O)c2ccco2)ccc1OC1CCN(Cc2ccc(F)cc2)CC1 | 4.89 | 3.02 | 1.98
8 | CN(Cc1cccc(O)c1)C1CCN(c2cc(NC(=O)c3ccc(F)cc3)ccn2)CC1 | 2.02 | 3.1 | 3.78
9 | COc1ccc(C2CC(c3cccs3)=NN2C(=O)c2ccco2)cc1OC (stereo unspecified) | 5.38 | 4.8 | 4.31
10 | COc1ccc(Nc2nc(N/N=C/c3ccc(O)cc3)nc(Nc3ccc([N+](=O)[O-])cc3)n2)cc1 | 1.19 | 2.44 | 0.87
11 | CCN(CC)CCCNC(=O)/C(=C/C=C/c1cc2cc(Cl)c(Cl)cc2[nH]1)OC | 7.56 | 11.3 | 7.84
12 | Oc1cccc(-c2nc(-c3ccccc3)c(-c3ccc4oc5ccc(-c6[nH]c(-c7cccc(O)c7)nc6-c6ccccc6)cc5c4c3)[nH]2)c1 | 3.36 | 2.88 | 2.11
13 | CCOc1cc(C(=O)NC2CCN(Cc3ccccc3)CC2)ccc1-c1nc2cc(Cl)c(Cl)cc2[nH]1 | 2.82 | 5.07 | -0.27
14 | O=c1cc(NCCCNCc2cc(C(F)(F)F)ccc2F)[nH]c2ccccc12 | 0.7 | 0.86 | 3.1
15 | CC(C)CNC(=O)CN1C(=O)C(c2ccccc2)(c2ccccc2)N=C1N | 4.76 | 4.66 | 2.29
16 | N=C1NC(=O)C(=Cc2cn(-c3ccccc3)nc2-c2cccc(S(=O)(=O)N3CCCC3)c2)S1 | 8.5 | 6.98 | 7.82

Row | SMILES | inhibition [1] [%] | inhibition [2] [%] | inhibition [3] [%]
17 | COc1cc2nc(Nc3ccc4c(c3)OCCO4)nc(N)c2cc1OC | -0.32 | -0.78 | 1.75
18 | CC(=O)Nc1ccc(OCCN(Cc2ccccc2C(F)(F)F)c2ccc(C#N)c(C(F)(F)F)c2)c(Cl)c1 | 2.42 | 2.13 | 2.83
19 | O=C(CCCCCNC(=O)c1ccc(O)c(-c2ccc(Cl)c(Cl)c2)c1)NC1CCCc2ccccc21 (stereo unspecified) | 2.15 | 2.14 | 2.15
20 | COc1ccc(NC(=O)[C@H](CC(C)C)Nc2cc(C)nc(NCCc3ccc(F)cc3)n2)cc1 | 5.65 | 4.09 | 3.65
21 | COc1cc(/C=C/C(=O)NCC(CCNc2cc(=O)c3ccccc3[nH]2)NCc2cc(Br)cc(Br)c2)cc(OC)c1 (stereo unspecified) | 2.85 | 3.71 | 2.37
22 | Nc1ccc2c(N)c3ccccc3nc2c1 | 0.33 | 0.2 | -1.77
23 | O=C(Nc1ccc(-c2nc3ccccc3[nH]2)cc1)C1CCN(Cc2ccccc2)CC1 | 16.2 | 23.4 | 12.6
24 | O=C(O)Cc1ccc(-c2c[nH]c3ncc(-c4cccc5ncccc45)cc23)cc1 | 2.28 | 1.77 | 0.63
25 | c1ccc2cc3c(Nc4ccc(N5CCCCC5)cc4)ccnc3cc2c1 | 2.76 | 4.37 | 2.3
26 | Cc1cccc2nc(-c3cccc(-c4ccc(NC(=O)c5ccoc5)cc4)c3)[nH]c12 | -0.27 | 2.14 | -1.09
27 | CC(C)CCNCC(O)Cn1c2ccc(Cl)cc2c2cc(Cl)ccc21 (stereo unspecified) | 0.18 | 0.29 | 0.33
28 | Cc1cccc2nc(-c3ccc(-c4ccc(NC(=O)NCc5ccc(F)cc5)cc4)cc3)[nH]c12 | 0.56 | 0.89 | 0.63
29 | Nc1nc2c(ncn2COC(COCc2ccccc2)COCc2ccccc2)c(=O)[nH]1.Nc1nc2ncn(COC(COCc3ccccc3)COCc3ccccc3)c2c(=O)[nH]1 | -0.7 | -2 | -0.45
30 | CCN(CC)CCN(Cc1ccc(-c2ccc(C(F)(F)F)cc2)cc1)C(=O)Cn1nc(-c2ccc(C(F)(F)F)cc2)ccc1=O | 1.46 | 2.04 | 2.83
31 | N#CCCN1CCN(Cc2cccc(-c3ccc(-c4nc5ccccc5[nH]4)cc3)c2)CC1 | 2.32 | 3.22 | 0.84
32 | COc1cccc2c1CCN(CCN1CCC(CNC(=O)c3ccc(-c4ccc(C#N)cc4)cc3)CC1)C2 | 7.68 | 3.84 | 1.38
